Results reported in publication PMC10812921, “Transcriptional Coactivator BOB1 (OBF1, OCA-B) Modulates the Specificity of DNA Recognition by the POU-Domain Factors OCT1 and OCT2 in a Monomeric Configuration”.

Experiments:
[1] = molecular target: POU1 (OCT1 POU domain) (human, UniProt P14859 260-458); assay: EMSA-SELEX-seq; no BOB1; 20 mM Tris-HCl pH 7.6, 140 mM NaCl, 10% glycerol, 0.5 mM EDTA, 0.05% Triton X-100, 0.1 mg/mL BSA, 0.1 mg/mL poly(dI-dC), 5 mM DTT, room temperature, 20 min; high values mean tight binding; conditions: protein: recombinant; dsDNA, one strand shown
Chain of POU1 (OCT1 POU domain) (P14859 260-458): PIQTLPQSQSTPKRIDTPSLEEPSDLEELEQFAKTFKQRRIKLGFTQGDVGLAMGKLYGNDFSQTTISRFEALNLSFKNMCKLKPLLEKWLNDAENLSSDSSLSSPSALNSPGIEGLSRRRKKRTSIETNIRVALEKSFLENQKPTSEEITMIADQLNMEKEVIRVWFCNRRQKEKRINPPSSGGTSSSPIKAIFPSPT
Procedure, shortened: (§1)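 Tagged POU-domain proteins were expressed in E. coli BL21, purified under denaturing conditions and renatured. Then 30 ng was mixed with 300 ng of a PCR-amplified double-stranded random 35-nt library, with or without 28 ng coactivator protein, in 20 μL Tris–HCl pH 7.6 binding buffer for 20 min at RT. Complex bands were cut from native 6% PAGE, eluted and PCR-amplified over four rounds, then Illumina-sequenced. Binding preference is the percentage of sequenced 8-mers matching a motif pattern.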

[2] = molecular target: T1, POU2 (OCT2 POU domain) (human, UniProt P09086 175-386); assay: as above; conditions: protein: recombinant; dsDNA, one strand shown
T1 sequence: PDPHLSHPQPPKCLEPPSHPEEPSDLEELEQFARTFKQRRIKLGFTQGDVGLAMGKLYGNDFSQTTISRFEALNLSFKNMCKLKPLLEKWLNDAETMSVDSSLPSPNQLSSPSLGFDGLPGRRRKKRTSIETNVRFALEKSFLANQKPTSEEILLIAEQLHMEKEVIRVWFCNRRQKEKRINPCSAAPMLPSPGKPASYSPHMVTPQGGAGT
Procedure, shortened: as §1

[3] = molecular target: POU1 (OCT1 POU domain);BOB1 (OBF1, OCA-B) (human;human, UniProt P14859;Q16633 260-458;1-256, |); assay: EMSA-SELEX-seq; with BOB1 (ternary complex band); 20 mM Tris-HCl pH 7.6, 140 mM NaCl, 10% glycerol, 0.5 mM EDTA, 0.05% Triton X-100, 0.1 mg/mL BSA, 0.1 mg/mL poly(dI-dC), 5 mM DTT, room temperature, 20 min; high values mean tight binding; conditions: protein: recombinant;recombinant; copies: 1;1; dsDNA, one strand shown
Procedure, shortened: as §1

[4] = molecular target: T2, POU2 (OCT2 POU domain);BOB1 (OBF1, OCA-B) (human;human, UniProt P09086;Q16633 175-386;1-256, |); assay: as above; conditions: protein: recombinant;recombinant; copies: 1;1; dsDNA, one strand shown
T2 sequence 1: T1 sequence
T2 sequence 2: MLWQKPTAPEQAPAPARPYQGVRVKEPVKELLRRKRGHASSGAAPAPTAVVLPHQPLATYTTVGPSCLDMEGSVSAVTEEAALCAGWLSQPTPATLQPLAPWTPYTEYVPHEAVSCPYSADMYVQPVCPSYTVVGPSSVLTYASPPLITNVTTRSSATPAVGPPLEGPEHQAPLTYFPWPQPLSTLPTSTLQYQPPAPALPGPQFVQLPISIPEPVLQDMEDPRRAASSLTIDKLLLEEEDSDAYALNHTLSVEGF
Procedure, shortened: as §1

| Sequence | binding signal [1] | binding signal [2] | binding signal [3] | binding signal [4] |
| --- | --- | --- | --- | --- |
| ACTACAAC | 0.0122 % of ANNNNAAN 8-mers | 0.0196 % of ANNNNAAN 8-mers | 0.0164 % of ANNNNAAN 8-mers | 0.0173 % of ANNNNAAN 8-mers |
| AGCAAAAT | 0.102 % of ANNNNAAN 8-mers | 0.0702 % of ANNNNAAN 8-mers | 0.107 % of ANNNNAAN 8-mers | 0.0759 % of ANNNNAAN 8-mers |
| AAAAGAAT | 0.0858 % of ANNNNAAN 8-mers | 0.088 % of ANNNNAAN 8-mers | 0.0937 % of ANNNNAAN 8-mers | 0.0817 % of ANNNNAAN 8-mers |
| ATAGAAAT | 0.0782 % of ANNNNAAN 8-mers | 0.0961 % of ANNNNAAN 8-mers | 0.0878 % of ANNNNAAN 8-mers | 0.0892 % of ANNNNAAN 8-mers |
| ACCATAAG | 0.0324 % of ANNNNAAN 8-mers | 0.0414 % of ANNNNAAN 8-mers | 0.0238 % of ANNNNAAN 8-mers | 0.0248 % of ANNNNAAN 8-mers |
| AGGATAAA | 0.0549 % of ANNNNAAN 8-mers | 0.0834 % of ANNNNAAN 8-mers | 0.0609 % of ANNNNAAN 8-mers | 0.0718 % of ANNNNAAN 8-mers |
| AATCAAAG | 0.0854 % of ANNNNAAN 8-mers | 0.0857 % of ANNNNAAN 8-mers | 0.122 % of ANNNNAAN 8-mers | 0.0916 % of ANNNNAAN 8-mers |
| AGATGAAC | 0.0286 % of ANNNNAAN 8-mers | 0.0363 % of ANNNNAAN 8-mers | 0.0207 % of ANNNNAAN 8-mers | 0.0256 % of ANNNNAAN 8-mers |
| AGATTAAA | 0.105 % of ANNNNAAN 8-mers | 0.11 % of ANNNNAAN 8-mers | 0.0648 % of ANNNNAAN 8-mers | 0.071 % of ANNNNAAN 8-mers |
| ATCCAAAT | 0.131 % of ANNNNAAN 8-mers | 0.11 % of ANNNNAAN 8-mers | 0.209 % of ANNNNAAN 8-mers | 0.133 % of ANNNNAAN 8-mers |
| ATGATAAT | 0.513 % of ANNNNAAN 8-mers | 0.582 % of ANNNNAAN 8-mers | 0.138 % of ANNNNAAN 8-mers | 0.135 % of ANNNNAAN 8-mers |
| ACGGAAAT | 0.087 % of ANNNNAAN 8-mers | 0.099 % of ANNNNAAN 8-mers | 0.142 % of ANNNNAAN 8-mers | 0.0792 % of ANNNNAAN 8-mers |
| AAGGTAAT | 0.122 % of ANNNNAAN 8-mers | 0.163 % of ANNNNAAN 8-mers | 0.0925 % of ANNNNAAN 8-mers | 0.128 % of ANNNNAAN 8-mers |
| AACCCAAA | 0.0233 % of ANNNNAAN 8-mers | 0.0173 % of ANNNNAAN 8-mers | 0.0277 % of ANNNNAAN 8-mers | 0.0206 % of ANNNNAAN 8-mers |
| AAACAAAT | 0.352 % of ANNNNAAN 8-mers | 0.266 % of ANNNNAAN 8-mers | 0.761 % of ANNNNAAN 8-mers | 0.669 % of ANNNNAAN 8-mers |
| AATCAAAC | 0.0526 % of ANNNNAAN 8-mers | 0.057 % of ANNNNAAN 8-mers | 0.0765 % of ANNNNAAN 8-mers | 0.0405 % of ANNNNAAN 8-mers |
| ACTGTAAT | 0.0572 % of ANNNNAAN 8-mers | 0.0788 % of ANNNNAAN 8-mers | 0.0464 % of ANNNNAAN 8-mers | 0.0504 % of ANNNNAAN 8-mers |
| AACACAAG | 0.0194 % of ANNNNAAN 8-mers | 0.0253 % of ANNNNAAN 8-mers | 0.0219 % of ANNNNAAN 8-mers | 0.0206 % of ANNNNAAN 8-mers |
| AATGCAAC | 0.0435 % of ANNNNAAN 8-mers | 0.0409 % of ANNNNAAN 8-mers | 0.046 % of ANNNNAAN 8-mers | 0.0413 % of ANNNNAAN 8-mers |
| ATTGTAAT | 0.312 % of ANNNNAAN 8-mers | 0.357 % of ANNNNAAN 8-mers | 0.116 % of ANNNNAAN 8-mers | 0.137 % of ANNNNAAN 8-mers |
| ACGGTAAG | 0.0351 % of ANNNNAAN 8-mers | 0.0311 % of ANNNNAAN 8-mers | 0.0359 % of ANNNNAAN 8-mers | 0.0413 % of ANNNNAAN 8-mers |
| ACCTAAAT | 0.0393 % of ANNNNAAN 8-mers | 0.0489 % of ANNNNAAN 8-mers | 0.0386 % of ANNNNAAN 8-mers | 0.0421 % of ANNNNAAN 8-mers |
| AAAGGAAA | 0.103 % of ANNNNAAN 8-mers | 0.0903 % of ANNNNAAN 8-mers | 0.144 % of ANNNNAAN 8-mers | 0.0933 % of ANNNNAAN 8-mers |
